Measured values taken from the supplement of paper PMC13380429.
Counter-ions that a name gives are not always drawn. Unmarked numbers belong to inactive results.

These compounds were tested on Vero E6 infected with SARS-CoV-2 (assay: inhibition of SARS-CoV-2 cytopathic effect; higher = more antiviral protection, active = above 15). Settings: 1 nM; 48 h.

Q: Which “inhibition of SARS-CoV-2 cytopathic effect” value (“inhibition” below) does the source give for `N[C@@H]1CCN(c2cccnc2)C1` here?
A: 0.23%

Q: With `O=C1c2ccccc2-c2n[nH]c3cccc1c23` [pyrazolanthrone] as the compound, how does the “inhibition” value read?
A: -4.36%

Q: For `CCC(=O)O[C@H]1CC[C@H]2[C@@H]3CCC4=CC(=O)CC[C@]4(C)[C@H]3CC[C@]12C`, which “inhibition” value is on record?
A: -13.2%

Q: How did the “inhibition” value turn out when `N[C@@H](CSCCCO)C(=O)O` [fudosteine] was run?
A: 0.08%

Q: `CC(C)(Cc1c[nH]c2ccc(Cl)cc12)NCCOc1ccccc1OCC1CC1` was tested. Which “inhibition” value did it give?
A: 0.45%

Q: Which “inhibition” value does the source give for `Cc1cccc(C)c1NC(=O)c1ccccc1C(=O)O` [ftaxilide] here?
A: -0.49%

Q: How did the “inhibition” value turn out when `CO[C@H]1/C=C/O[C@@]2(C)Oc3c(C)c(O)c4c(O)c(c(/C=N/N5CCN(C)CC5)c(O)c4c3C2=O)NC(=O)/C(C)=C\C=C\[C@H](C)[C@H](O)[C@@H](C)[C@@H](O)[C@@H](C)[C@H](OC(C)=O)[C@@H]1C` [rifampin] was run?
A: -3.64%

Q: With `CCN(CC)Cc1ccc(C(=O)N(CCc2ccccc2OC)[C@@H]2CCNC2)cc1` as the compound, how does the “inhibition” value read?
A: -1.07%

Q: For `CCc1cc(Cl)c(OC)c(C(=O)NC[C@@H]2CCCN2CC)c1O` [eticlopride], which “inhibition” value is on record?
A: -0.43%

Q: With `C=C(C)[C@@H]1CC[C@]2(C(=O)O)CC[C@]3(C)[C@H](CC[C@@H]4[C@@]5(C)CC[C@H](O)C(C)(C)[C@@H]5CC[C@]43C)[C@@H]12` [betulinic-acid] as the compound, how does the “inhibition” value read?
A: -1.47%

Q: `CC/C(=C(\c1ccc(O)cc1)c1ccc(OCCNC)cc1)c1ccccc1` [Endoxifen HCl] was tested. Which “inhibition” value did it give?
A: -1.34%

Q: Which “inhibition” value does the source give for `O=P1(N(CCCl)CCCl)NCCCO1` (stereo unspecified) [cyclophosphamide] here?
A: -3.03%

Q: With `NCCc1c[nH]c2ccc(O)cc12` [serotonin] as the compound, how does the “inhibition” value read?
A: -0.73%

Q: Which “inhibition” value does the source give for `C[C@H]1c2cccc(O)c2C(=O)C2=C(O)[C@]3(O)C(=O)C(C(N)=O)=C(O)[C@@H](N(C)C)[C@@H]3[C@@H](O)[C@@H]21` [doxycycline] here?
A: -1.68%

Q: How did the “inhibition” value turn out when `N=C(NCc1ccc(Cl)cc1)SCCCc1c[nH]cn1` [clobenpropit] was run?
A: 1.58%

Q: With `CCn1nc(C)c2c1C(c1ccccc1)=NCC(=O)N2` [ripazepam] as the compound, how does the “inhibition” value read?
A: -1.39%

Q: For `COc1cc(CCc2cc(NC(=O)c3ccc(N4CC(C)NC(C)C4)cc3)n[nH]2)cc(OC)c1` (stereo unspecified), which “inhibition” value is on record?
A: -1.78%

Q: With `CCOC(=O)CCC(=O)O[C@H]1[C@H](O[C@@H]2[C@@H](C)[C@H](O[C@H]3C[C@@](C)(OC)[C@@H](O)[C@H](C)O3)[C@@H](C)C(=O)O[C@H](CC)[C@@](C)(O)[C@H](O)[C@@H](C)C(=O)[C@H](C)C[C@@]2(C)O)O[C@H](C)C[C@@H]1N(C)C` [erythromycin-ethylsuccinate] as the compound, how does the “inhibition” value read?
A: 0.01%

Q: Which “inhibition” value does the source give for `COc1ccc(-c2ccc3cc(C(=O)O)ccc3c2)cc1C12CC3CC(CC(C3)C1)C2` [adapalene] here?
A: -0.05%

Q: Which “inhibition” value does the source give for `C=C1C[C@@]2(O)O[C@@]3(C[C@H]2C(C)C)[C@@H](C)CC[C@@H]13` [curcumol] here?
A: -2.21%

Q: How did the “inhibition” value turn out when `O=C(O)CN1C(=O)c2cccc3cccc(c23)C1=O` [alrestatin] was run?
A: 5.18%

Q: For `CCCCOc1ccc(-c2cncc(C(=O)NCc3cccnc3N3CCOCC3)c2)cc1Cl`, which “inhibition” value is on record?
A: -0.69%

Q: For `O=C(c1cccc(Br)c1)N1CCC(N2CCCC2)CC1`, which “inhibition” value is on record?
A: -0.38%

Q: With `CC[C@H]1[C@@H](O)[C@@H]2[C@H](CC[C@]3(C)[C@@H]([C@H](C)CCC(=O)O)CC[C@@H]23)[C@@]2(C)CC[C@@H](O)C[C@@H]12` [obeticholic-acid] as the compound, how does the “inhibition” value read?
A: 0.365%

Q: Which “inhibition” value does the source give for `CC(C)(C#N)c1ccc(N2C(=O)OCc3cnc4ccc(-c5cnc6ccccc6c5)cc4c32)cc1` here?
A: 4.95%

Q: `c1cc(-c2cnn3cc(-c4ccc(N5CCNCC5)cc4)cnc23)c2cccnc2c1` was tested. Which “inhibition” value did it give?
A: -0.58%

Q: With `c1ccc(N2CCN(CCCOc3ccc4c(c3)OCO4)CC2)cc1` as the compound, how does the “inhibition” value read?
A: -0.84%

Q: With `CC(C)(C)NCC(O)c1cc(Br)no1` (stereo unspecified) [broxaterol] as the compound, how does the “inhibition” value read?
A: -1.51%

Q: How did the “inhibition” value turn out when `Nc1nc(=O)n([C@H]2C[C@H](O)[C@@H](CO)O2)cc1Cl` [cytochlor] was run?
A: 0.97%

Q: `COc1cc(OC)c(C(=O)CCCN2CCCC2)c(OC)c1` [buflomedil] was tested. Which “inhibition” value did it give?
A: 1.62%

Q: For `CCCCCCCCC(=O)N[C@H](CN1CCCC1)[C@H](O)c1ccc2c(c1)OCCO2`, which “inhibition” value is on record?
A: 3.01%
